Compound activity (PubChem)
GSH fluor: compound fluorescence on glutathione beads, profiling panel, artefact control, biophysical, 488/530 nm, flow cytometry. GSH beads flow cytometry, compound fluorescence 488/530 nm; hits give high values. AID 1776, 2009. fluorescence (KMESF) at 10 µM. 0.25% of 190,000 active; in the data active means fluorescence above about 89;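 further: glutathione beads carrying GST-tagged Bcl family fusion proteins plus one bare bead set; values are compound well signal with DMSO vehicle wells as background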
RGS16-Gao: modulators of RGS16 binding to Galphao, primary screen, biochemical, human proteins, multiplexed bead flow cytometry; Regulator of G-protein signaling 16 (Homo sapiens) + Guanine nucleotide-binding protein …; bead-based flow cytometry RGS16-Galphao binding, fluorescence; actives lie on both sides; binding response (% of control), % at 10 µM; 0.38% of 220,000 active; AID 1441, 2008;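 further: Galphao activated by GDP with aluminum fluoride before binding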
Target sequence (O15492 whole entry, looked up): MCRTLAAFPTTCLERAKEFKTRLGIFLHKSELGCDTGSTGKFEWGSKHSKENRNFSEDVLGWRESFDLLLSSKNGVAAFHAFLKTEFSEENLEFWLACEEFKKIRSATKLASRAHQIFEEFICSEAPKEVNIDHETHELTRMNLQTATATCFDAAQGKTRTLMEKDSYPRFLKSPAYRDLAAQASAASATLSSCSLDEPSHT
Target sequence (P09471 whole entry, looked up): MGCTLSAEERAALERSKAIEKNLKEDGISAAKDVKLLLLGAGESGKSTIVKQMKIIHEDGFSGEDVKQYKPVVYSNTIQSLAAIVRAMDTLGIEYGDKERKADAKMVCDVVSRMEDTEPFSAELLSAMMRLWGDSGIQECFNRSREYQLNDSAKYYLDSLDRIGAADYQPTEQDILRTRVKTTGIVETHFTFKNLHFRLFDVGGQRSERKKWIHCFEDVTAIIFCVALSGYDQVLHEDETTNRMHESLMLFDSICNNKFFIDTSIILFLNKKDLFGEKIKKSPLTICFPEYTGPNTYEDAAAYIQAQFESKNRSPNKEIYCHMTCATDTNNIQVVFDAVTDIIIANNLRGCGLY
RGS4-Gao reg: modulators of RGS4 binding to Galphao, primary screen, biochemical, multiplexed bead flow cytometry; Guanine nucleotide-binding protein G(o) subunit alpha (Homo sapiens), P09471; actives lie on both sides; binding response (% of control), % at 10 µM; 0.33% of 220,000 active; in the data active means binding response below about 49% or above about 150%; inactive means in between;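 further: fluorescent Galphao activated with aluminum fluoride binding bead-coupled RGS4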
Target sequence (P09471 whole entry, looked up): as above
RGS7-Gao: RGS7-Galphao binding modulators, primary screen, biochemical, multiplexed bead flow cytometry. Guanine nucleotide-binding protein G(o) subunit alpha (Homo sapiens), P09471. actives lie on both sides. binding response (% of control), % at 10 µM. 0.35% of 220,000 active; in the data active means binding response below about 49% or above about 150%;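 further: fluorescent Galphao held in activated GDP-AlF4 state binding bead-coupled RGS7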
Avidin fluor: green autofluorescence of compounds with avidin beads – biophysical, 488/530 nm, flow cytometry, artefact control, profiling panel | 0.38% of 220,000 active | fluorescence (KMESF) at 10 µM | compound fluorescence 488/530 nm; hits give high values; in the data active means fluorescence above about 47
RGS8-Gao reg: RGS8-Galphao binding modulators, primary screen, biochemical, multiplexed bead flow cytometry; 0.34% of 220,000 active; actives lie on both sides; response (percent of control binding), % at 10 µM; Guanine nucleotide-binding protein G(o) subunit alpha (Homo sapiens), P09471; in the data active means response below about 60% or above about 140%; inactive means in between;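 further: Galphao activated as the GDP aluminium fluoride complex binding bead-coupled RGS8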
RGS-Gao: modulators of RGS–Galpha-o binding, primary screen, biochemical, multiplexed beads, flow cytometry, RGS4/7/8/16/19; shares compounds with RGS16-Gao; AID 1504, 2009; 99% of 1,600 active; RGS4–Galpha-o binding response, % at 10 µM; multiplexed bead flow cytometry;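 further: fluorescently labeled Galpha-o bound to GDP with aluminium fluoride binding biotinylated RGS beads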
Biotin-avidin: disruption of biotin probe capture by avidin, counter-screen for RGS protein interaction modulators, biochemical, flow cytometry, bead-based; 1,700 tested, under 10 active; streptavidin beads, fluorescein-biotin binding; AID 1783, 2009; inhibition, % at 10 µM; shares compounds with RGS16-Gao;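 active means inhibition above 50%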;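 further: median green fluorescence of gated singlet beads compared with DMSO control wells; 0% = DMSO wells and 100% = complete loss of bead fluorescence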
RGS8-Gao single: RGS8-Galphao binding modulators, confirmation, biochemical, multiplexed bead flow cytometry, single concentration; AID 1836, 2009; bead-based flow cytometry RGS8-Galphao binding, fluorescence; actives lie on both sides; shares compounds with RGS16-Gao; 3% of 1,700 active; binding response (% of control), % at 10 µM; in the data active means binding response below about 72% or above about 130%; inactive means in between;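 further: Galphao activated as GDP AlF4 complex before binding bead RGS8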
RGS7-Gao single: RGS7-Galphao binding modulators, confirmation, biochemical, multiplexed bead flow cytometry, single concentration; bead-based flow cytometry RGS7-Galphao binding; actives lie on both sides; shares compounds with RGS16-Gao; AID 1837, 2009; response (percent of control binding), % at 10 µM; 7.8% of 1,700 active; in the data active means response below about 75% or above about 130%; inactive means in between;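 further: fluorescent Galphao activated with GDP and aluminum fluoride binding bead-coupled RGS7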
RGS16-Gao conf: modulators of RGS16-Galphao protein binding, confirmation, biochemical, single concentration, multiplexed bead flow cytometry | 4% of 1,700 active | response (% of control binding), % at 10 µM | shares compounds with RGS16-Gao | bead-based flow cytometry; actives lie on both sides; in the data active means response below about 74% or above about 130%; inactive means in between;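 further: Galphao activated as the GDP aluminium fluoride complex binding bead-coupled RGS16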
RGS4-Gao confirm: modulators of RGS4-Galphao protein binding, confirmation, biochemical, single concentration, multiplexed bead flow cytometry; binding response (% of control), % at 10 µM; 4% of 1,700 active; actives lie on both sides; shares compounds with RGS16-Gao; in the data active means binding response below about 74% or above about 130%; inactive means in between
RGS19-Gao single: regulators of RGS19-Galphao binding, confirmation, biochemical, single point, multiplexed bead flow cytometry; response (percent of control binding), % at 10 µM; 5% of 1,700 active; AID 1841, 2009; bead-based flow cytometry RGS19-Galphao binding; actives lie on both sides; shares compounds with RGS16-Gao; in the data active means response below about 50% or above about 160%; inactive means in between;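 further: 100% = no compound control and 0% = blank background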
* = called active by the depositor; ? = inconclusive; . = not tested or not shown; + = active, no number; [ ] = dose if it differs, or a comment. The list is not random: actives were taken first. Their share in the collection is about 1.2%. Unless noted, how the calls were made is not given here.

SMILES	GSH fluor	RGS16-Gao	RGS4-Gao reg	RGS7-Gao	Avidin fluor	RGS8-Gao reg	RGS-Gao	Biotin-avidin	RGS8-Gao single	RGS7-Gao single	RGS16-Gao conf	RGS4-Gao confirm	RGS19-Gao single
COc1ccc(OC)c(C2=NOC(C(=O)Nc3ccccc3SC)C2)c1 (configuration not stated)	34	96	91	98	12	95	.	.	.	.	.	.	.
O=C(CNC(=O)c1ccccc1)Nc1cccc(C(F)(F)F)c1	211*	+[activator]	762*[activator]	845*[activator]	560*	193*[activator]	.	3	95	72*	85	83	64
COc1cc(/C=C/C(=O)OCC(=O)N2CCc3ccccc3C2)ccc1O	6	96	96	93	12	99	.	.	.	.	.	.	.
O=C(COC(=O)C1=COCCO1)Nc1ccc(OC(F)F)cc1	11	106	102	106	12	103	.	.	.	.	.	.	.
Fc1ccccc1N1CC(c2ccccc2)C(c2cccs2)=N1 (configuration not stated)	34	-9	21*	15*	-1	9.2*	.	0	98	96	93	96	70
COc1ccc(NC(=S)Nc2ccccc2)c(OC)c1	12	115	106	107	17	109	.	.	.	.	.	.	.
CC(C)n1c(-c2cccnc2)nc2cnccc21	17	214	122	121	32	140*[activator]	122*	.	.	.	.	.	.
Cc1c(C(=O)OC(C)C)[nH]c2c1C(=O)CC(C)(C)C2	13	99	102	100	33	100	.	.	.	.	.	.	.
COc1cc(C(=O)Nc2ccc(-n3cnnn3)c(C)c2)cc(OC)c1OC	20	24*	25*	28*	1	41*	.	0	108	106	117	105	121
COCCN1Cc2cccc(C(=O)NCc3ccc4c(c3)OCO4)c2C1=O	22	20*	89	92	6	70	89*	1	106	99	109	103	106
CCOC(=O)C1(CCOc2ccccc2)CCN(Cc2cc(OC)c3c(c2)OCO3)CC1	10	100	100	97	2	97	.	.	.	.	.	.	.
Oc1ccc(/C=N/Nc2ncnc3nc[nH]c23)cc1	.	33	37*	?	2	52*	.	-2	102	84	95	84	117
Nc1nc(-c2ccc(F)cc2)cc(C(F)(F)F)n1	11	102	102	99	10	101	.	.	.	.	.	.	.
Cc1cccc(NC(=O)COC(=O)c2cc3ccccc3oc2=O)c1	19	106	104	?	10	102	.	.	.	.	.	.	.
COc1ccc(NC(=S)N2CCNC(=O)C2CC(=O)Nc2cccc(Cl)c2C)cc1 (configuration not stated)	9	9.7*	95	94	8	79	95*	0	95	95	94	96	92
CC1CC(=O)C(C2c3ccccc3CCN2C(=O)CCl)C(=O)C1 (configuration not stated)	10	100	99	106	13	100	.	.	.	.	.	.	.
O=C1S/C(=C/c2ccc(N3CCOCC3)o2)C(=O)N1Cc1ccc(F)cc1	16	98	100	103	10	86	.	.	.	.	.	.	.
Cn1c(=NC(=O)c2ccccc2[N+](=O)[O-])sc2cccc(F)c21	.	107	108	?	5	106	.	.	.	.	.	.	.
CN1C(=O)C(O)(CC(=O)c2ccccc2O)c2cc(Br)ccc21 (configuration not stated)	26	252	117	112	6	148*[activator]	117*	-2	107	105	109	105	105
O=C1CCC(N2C(=O)c3ccccc3C2=O)C(=O)N1 (configuration not stated)	14	49	37*	23*	4	46*	.	-2	100	99	102	103	99
O=[N+]([O-])/C=C/c1cc2ccccc2[nH]1	.	96	98	?	3	98	.	.	.	.	.	.	.
CCOC(=O)C1CCCN(C(=O)Cn2sc3nc(C)cc(C)c3c2=O)C1 (configuration not stated)	18	17*	90	95	2	58*	90*	-1	61*	75*	16*	73*	15*
Cc1ccc(N(CC(=O)N2CCN(C3CCCCC3)CC2)S(=O)(=O)c2cccnc2)cc1	11	260*[activator]	109	108	8	135	109*	.	.	.	.	.	.
CC(=O)NN1C(=O)c2ccccc2NC1c1ccccn1 (configuration not stated)	14	22*	97	94	7	85	97*	2	104	103	101	105	108
Cc1cccc(C(=O)NC2CC(C)(C)NC(C)(C)C2)c1	14	113	101	172*[activator]	82*	98	101*	1	92	93	92	92	84
